From PubChem BioAssay (NCI)
This is part of a sample that, as a whole, favours compounds with a hit. Of some 83,000 tested, about 20% had one in any assay.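 Values shown are percent growth following 48 h exposure of cells in 96-well plates to a single concentration of compound; below 10 was considered active.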 Unmarked numbers belong to inactive results. Activity calls are given as the source filed them.

How the values were obtained:
Assay in all cases: NCI-60 one-dose screen, 48 h (100 = growth as untreated, 0 = no growth, -100 = all killed)
Details in all cases: 10 µM unless noted
T-47D breast = test system: T-47D breast
BT-549 breast = test system: BT-549 breast
MDA-MB-435 melanoma = test system: MDA-MB-435 melanoma
SW-620 colon = test system: SW-620 colon
MCF7 breast = test system: MCF7 breast
HCT-116 colon = test system: HCT-116 colon
HCC-2998 colon = test system: HCC-2998 colon
KM12 colon = test system: KM12 colon

Row | Compound | growth (T-47D breast) | growth (BT-549 breast) | growth (MDA-MB-435 melanoma) | growth (SW-620 colon) | growth (MCF7 breast) | growth (HCT-116 colon) | growth (HCC-2998 colon) | growth (KM12 colon)
1 | O=C(CN1CCOCC1)Nc1ccc(Cn2nnc3c2C(=O)c2nnn(Cc4ccc(NC(=O)CN5CCOCC5)cc4)c2C3=O)cc1 | -26.5% (active) | -95.6% (active) | -77.1% (active) | 4.23% (active) | -62% (active) | -75.1% (active) | -42% (active) | 6.44% (active)
2 | Cn1cc(-c2csc(-c3cn(C)c4ncccc34)n2)c2ccccc21 | 31.8% | 22% | -40.1% (active) | 20.7% | 13% | 20.5% | 37.6% | 23.1%
3 | Cc1ccc(-c2nc(/C=N/Nc3cc(C)nc4ccc(Br)cc34)c(C)o2)cc1 | -8.4% (active) | 86.3% | -95.1% (active) | -84.7% (active) | -78.6% (active) | -65.8% (active) | -63.4% (active) | -39.9% (active)
4 | COc1ccc(-c2cc(-c3ccc(N(C)C)cc3)nc(NC(=O)c3ccncc3)n2)cc1 | 88.9% | 104% | 104% | 98.7% | 78% | 94% | 100% | 97.8%
5 | CN(C)CC(=O)Nc1ccc(Cn2nnc3c2C(=O)c2nnn(Cc4ccc(NC(=O)CN(C)C)cc4)c2C3=O)cc1 | -51.7% (active) | -89.7% (active) | -87.5% (active) | -27.3% (active) | -61.6% (active) | -87.7% (active) | -51.2% (active) | -54.6% (active)
6 | Clc1ccc(-c2nnc(COc3ccccc3Cl)o2)cc1 | 69.9% | 89.4% | 58.4% | 91.1% | 78.7% | 51.7% | 86.8% | 82.4%
7 | CSc1ccc(N=C=C(c2ccccc2)c2ccccc2)cc1 | 81.9% | 88.9% | 97.4% | 86% | 78.5% | 89.3% | 100% | 102%
8 | Cc1cc(Nc2nc(-c3cccnc3)nc3ccccc23)n[nH]1 | 27.2% | 47.2% | 56.2% | 47% | 23% | 30.9% | 69.7% | 19.1%
9 | COc1ccc2nc3cc(Cl)ccc3c(NCCNCC(O)CO)c2c1 (stereo unspecified) | 21.7% | 44.3% | 28.3% | 15.2% | 9.17% (active) | 9.6% (active) | 44.8% | 20.7%
10 | CCC(C)[C@@H]1NC(=O)[C@@H]2CCCN2C(=O)[C@H](Cc2ccccc2)NC(=O)[C@@H]2CCCN2C(=O)[C@H](Cc2ccccc2)NC(=O)[C@@H]2CCCN2C(=O)[C@H](Cc2ccccc2)NC1=O (stereo partly specified) | 98.9% | 109% | 112% | 105% | 87.5% | 113% | 106% | 121%
11 | N=c1c2ccccc2nc2n1CCCCC2 | 111% | 117% | 103% | 110% | 99.4% | 109% | 106% | 112%
12 | CC(C)Oc1nc2c(c(=O)n(C)c(=O)n2C)n1C | 90.3% | 109% | 105% | 102% | 95.2% | 101% | 101% | 105%
13 | O=C(/C=C\c1cccc([N+](=O)[O-])c1)c1ccccc1 | -5.11% (active) | 90.1% | 65.7% | -30.1% (active) | -9.56% (active) | -68.3% (active) | 10.9% | -49.7% (active)
14 | Cc1ccc2cnc(N)c(C#Cc3cncc(C(=O)Nc4ccc(CN5CCN(C)CC5)c(C(F)(F)F)c4)c3)c2c1 | -65.2% (active) | -75.1% (active) | -96.6% (active) | -86.1% (active) | -85.8% (active) | -36.1% (active) | -82.9% (active) | -82.6% (active)
15 | Cc1cc(Nc2nc(N3CCOCC3)nc3ccccc23)n[nH]1 | 72.5% | 61.5% | 57.4% | 79.3% | 47.8% | 40.1% | 83.4% | 10.3%
16 | CCCCCCCCCCCCCCCCCCNC(=O)[C@H]1CSC(c2ccc(F)c(OC)c2)N1 (stereo partly specified) | -72.3% (active) | -75.9% (active) | -92.7% (active) | -74.5% (active) | -71.7% (active) | -85.5% (active) | -91.4% (active) | -72.3% (active)

Row | Compound | growth (T-47D breast) | growth (BT-549 breast) | growth (MDA-MB-435 melanoma) | growth (SW-620 colon) | growth (MCF7 breast) | growth (HCT-116 colon) | growth (HCC-2998 colon) | growth (KM12 colon)
17 | COc1cc(NCCCCN=C(N)NC(N)=NC(C)C)c2ncccc2c1 | -8.55% (active) | 54.8% | 110% | 62.9% | -94.3% (active) | 1.56% (active) | 11.9% | 20.1%
18 | Cc1ccc(/C=C2\Oc3cc(OCC(=O)c4ccc(Cl)cc4)ccc3C2=O)cc1 | 97.9% | 110% | 104% | 97.1% | 119% | 89.5% | 92.6% | 104%
19 | Nc1c(C(=O)Nc2ccccc2)sc2nc3c(cc12)CN(CCc1ccccc1)CC3 | 88.1% | 104% | 102% | 91.3% | 85.8% | 98.3% | 99% | 98.8%
20 | CS(=O)CCCCCN=C=S (stereo unspecified) | -26.3% (active) | 2.12% (active) | 20.4% | 5.5% (active) | 0.852% (active) | -2.02% (active) | -11.3% (active) | -12.6% (active)
21 | Cc1cc(=O)oc2cc(Oc3nc(-c4ccc(Cl)cc4)cn4c(-c5ccc(Cl)cc5)cnc34)ccc12 | 104% | 89.4% | 75.5% | 66.7% | 73.1% | 92.1% | 106% | 81.2%
22 | C[C@@H]1CCC2=C(CCC[C@]2(C)C(=O)O)[C@@]1(C)CCc1ccoc1 | 94.9% | 117% | 107% | 98.8% | 96.7% | 96% | 87.6% | 97.7%
23 | O=C(/C=C/c1ccc(Cl)cc1)c1ccc(O)c(CN2CCN(c3cc4c(cc3F)c(=O)c(C(=O)O)cn4C3CC3)CC2)c1 | 53.4% | 46.3% | 52% | 47.8% | 45.6% | 12.6% | 59.4% | 59.3%
24 | O=C(CO[N+](=O)[O-])Nc1ccc(C(=O)/C=C/c2ccc(Cl)cc2)cc1 | 55.5% | 18.9% | -2.76% (active) | -61.8% (active) | 1.64% (active) | -49.2% (active) | -61.3% (active) | -60.6% (active)
25 | CCN(CC)CC(O)c1cc(-c2ccc(Cl)cc2)nc2c(C)c(Cl)ccc12 (stereo unspecified) | -89.2% (active) | -36.1% (active) | -90% (active) | -85.8% (active) | -92% (active) | -100% (active) | -97.4% (active) | -100% (active)
26 | COc1cc(C2C(C(=O)c3cccs3)=C(O)C(=O)N2CCN2CCOCC2)cc(OC)c1OC (stereo unspecified) | 104% | 107% | 99.5% | 97.2% | 95.1% | 101% | 101% | 98.3%
27 | O=C1/C(=C/c2ccc(Cl)c(Cl)c2)CN(C(=O)CCN2CCC(=NO)CC2)C/C1=C\c1ccc(Cl)c(Cl)c1 | -79.9% (active) | -87.9% (active) | -93.8% (active) | -62.9% (active) | -53.8% (active) | -47.1% (active) | -77.1% (active) | -80.9% (active)
28 | COc1cccc(-n2cc(-c3nc(Nc4cc(C)[nH]n4)c4ccccc4n3)nn2)c1 | 17.6% | 49.3% | 34% | 66.5% | 37.6% | 41.5% | 44.5% | 23%
29 | CC#CC#Cc1cccc(=O)o1 | 59.9% | 38.1% | 15.2% | 27.3% | 29% | 30.9% | 95.8% | 58.8%
30 | COc1c2ccccc2c(OC)c2[nH]c(=O)ccc12 | 67.8% | 26.7% | -67.2% (active) | 61.7% | 42.2% | 57.6% | 81% | 36.2%
31 | Cc1noc(C)c1-c1cc(O)cc(C(O)c2ccccc2)c1 (stereo unspecified) | 47.1% | 64.7% | 43.9% | 72.1% | 20.9% | 58.1% | 62.2% | 53.1%
32 | COc1ccc(C(=O)COc2ccc(/C=C3\Oc4ccc(Cl)cc4C3=O)cc2)cc1 | 78.2% | 98.1% | 106% | 83.6% | 47.1% | 23.6% | 111% | 98.8%
